In PubChem BioAssay (NCI) one finds growth inhibition data, which are given here for 19 molecules.

“And” between values parts separate entries of the source, which are not always exact repeats. Equal values may be shown once. The panel holds about 79,000 compounds, 15% with a hit somewhere; the sample as a whole holds those more often. Values without a mark were called inactive. The source made the active and inactive calls. No stated cut-off is given here; in the data, active means growth inhibition above about 70%; inactive means the rest.

A short description of test [1]: NCI Yeast Anticancer Drug Screen. Data for the rad50 strain (AID 155).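 Further: 0% = growth of vehicle-only cultures of the same strain.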 Conditions: S. cerevisiae rad50 strain growth inhibition; at 50.0 µM; hits give high values. In short, it runs like this:
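Inhibition values express reduced yeast growth in compound-treated cultures relative to vehicle-treated controls.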

A short description of test [2]: NCI Yeast Anticancer Drug Screen. Data for the mec2-1 strain (AID 157). The settings on record: S. cerevisiae mec2-1 strain, at 50.0 µM, hits give high values. In short, it runs like this: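 Test agents were screened against the mec2-1 yeast strain, with defined DNA repair or cell cycle alteration. Growth was scored as inhibition against vehicle-only controls.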
A short description of test [3]: NCI Yeast Anticancer Drug Screen. Data for the sgs1 mgt1 strain (AID 161).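 Further: 0% = growth of cultures given vehicle only.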 Conditions: S. cerevisiae sgs1 mgt1 strain, at 50.0 µM, hits give high values. In short, it runs like this: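 Inhibition of yeast growth, normalised to vehicle-treated controls, is reported for a strain bearing genetic alterations in DNA damage repair.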
Test [4] in a line: NCI Yeast Anticancer Drug Screen. Data for the cln2 rad14 strain (AID 165).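 Further: 0% = growth equal to vehicle treated cultures.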 Conditions: S. cerevisiae cln2 rad14 strain, at 50.0 µM, hits give high values. In short, it runs like this: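 Growth of compound-exposed yeast (cln2 rad14 genotype) measured and expressed as inhibition relative to vehicle.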
Test [5] in a line: NCI Yeast Anticancer Drug Screen. Data for the bub3 strain (AID 167). Conditions: S. cerevisiae bub3 mutant strain, at 50.0 µM, hits give high values. In short, it runs like this:
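Steps: expose the mutant yeast strain to compound; grow alongside vehicle-treated cultures; measure growth; express inhibition against the vehicle cultures.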

The nature of test [6]: NCI Yeast Anticancer Drug Screen. Data for the mlh1 rad18 strain (AID 175). Conditions: S. cerevisiae mlh1 rad18 strain growth inhibition; at 50.0 µM; hits give high values. In short, it runs like this: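 In this whole-cell yeast screen, a strain with altered DNA damage repair is challenged with compound, and its growth is measured against matched vehicle-treated controls.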

Consider `O=C1NC(=O)C(CC(Br)CBr)(c2ccccc2)C(=O)N1` (centres undefined), for which the growth inhibition was 16.6% in test [1]; -1.45% in test [2]; 20.8% in test [3]; 11.4% in test [4]; -0.75% in test [5]; 11.2% in test [6].
`N#C[S-].N#C[S-].[Au+3].[Au+3].[CH3-].[CH3-].[CH3-].[CH3-]`: the growth inhibition in test [1] is 51.4%; in test [2], 11%; in test [3], 61.5%; in test [4] it was 33.4%; in test [5], 12.5%; in test [6], 53.5%.
Turning to `O=C(CN1CC1)NCCCCCCCNC(=O)CN1CC1`, the growth inhibition in test [1] is -13.4%; in test [2] it was 3.5%; in test [3] it was 1.6%; in test [4], 8.15%; in test [5] it was -4.15%; in test [6] it was 25.4%.
Take `CC1(C(=O)O)C2[Se]c3cc[se]c3C2C1(C)C(=O)O` (centres undefined): the growth inhibition in test [1] was -2.5%; in test [2], 9.8%; in test [3], -8.15%; in test [4], -20.8%; in test [5] it was 1%; in test [6] it was -4.7%.
As to `COc1ccc2c(c1O)C1=CC(=O)CCC13CCN(C)C3C2` (centres undefined), the growth inhibition in test [1] is -5.6% and 4.1%; in test [2], -6.65% and -22.6%; in test [3], 8.05% and 18.8%; in test [4], 3% and 8.05%; in test [5], 8.1% and 2.4%; in test [6], 1.4% and 0.55%.
As to `O=C(O)c1ccc([As](=O)(O)O)cc1[N+](=O)[O-]`, the growth inhibition in test [1] was -3.85%; in test [2] it was -23.1%; in test [3], -0.65%; in test [4], 1.7%; in test [5] it was -3.6%; in test [6], 7.4%.
Turning to `CCN1C(=O)C(=Cc2ccc(-c3ccccc3)cc2)C(=O)N(CC)C1=S`, the growth inhibition in test [1] was 32.4%; in test [2], -5.5%; in test [3], 23.1%; in test [4], 16.9%; in test [5], 15.4%; in test [6] it was 20.4%.
Turning to `CNC(Cc1ccccc1)c1ccc(OC)cc1` (centres undefined), the growth inhibition was 27.1% in test [1]; 17.2% in test [2]; 32.3% in test [3]; 5.75% in test [4]; 34.6% in test [5]; 35.6% in test [6].
On to `[C-]#[N+]C1CCCCC1.[C-]#[N+]C1CCCCC1.[Ni].[S-]c1ccccc1.[S-]c1ccccc1`, for which the growth inhibition was 37.5% in test [1]; 16% in test [2]; 40.4% in test [3]; 20.1% in test [4]; 3.5% in test [5]; 36.6% in test [6].
For the molecule `Cc1cccc[c]1[Sb](=[O])([OH])[OH]`, the growth inhibition is 6.6% in test [1]; -10.2% in test [2]; -15.9% in test [3]; -7.35% in test [4]; -17.2% in test [5]; -2.7% in test [6].
`O=C1NC(=S)NC(=O)C1=Cc1ccc(-c2ccccc2)cc1`: the growth inhibition was 33.1% in test [1]; -12% in test [2]; 16.7% in test [3]; 15.6% in test [4]; 13.3% in test [5]; 15.3% in test [6].
`C1CN([PH+](N2CC2)N2CC2)CCO1.[C-]#[O+].[C-]#[O+].[C-]#[O+].[C-]#[O+].[C-]#[O+].[Mo]`: the growth inhibition in test [1] is -17.9%; in test [2], -1.7%; in test [3] it was -7.3%; in test [4] it was -31.4%; in test [5], 3.9%; in test [6], 3.95%.
Take `CCCCc1ccc(N=C(N)N)cc1`: the growth inhibition was 25.6% in test [1]; 9.35% in test [2]; 19.4% in test [3]; 8.3% in test [4]; 12.2% in test [5]; -1.95% in test [6].
As for `CCCCN(CCCC)CC(O)c1ccc(Cl)c(Cl)c1` (centres undefined), the growth inhibition was -1.5% in test [1]; -21.3% in test [2]; 28.9% in test [3]; 41.3% in test [4]; 18% in test [5]; 7.75% in test [6].
Consider `CN1CCOC(c2ccccc2)c2ccsc2CC1` (centres undefined), for which the growth inhibition in test [1] was 17.2%; in test [2] it was -5%; in test [3], 35.2%; in test [4], 0%; in test [5], 9.4%; in test [6] it was 16.8%.
As to `OC[CH2][Hg][I]`, the growth inhibition in test [1], in test [2], in test [3], in test [4], in test [5] and in test [6] was 99.8% (active) throughout.
With `C[CH2][Sn]([c]1ccccc1)[c]1ccccc1`, the growth inhibition in test [1] is 33.1%; in test [2], 39.2%; in test [3], 40.3%; in test [4], 3.65%; in test [5] it was 35.5%; in test [6], 47.1%.
Consider `COc1cc2c(c(Oc3ccc(C)cc3)c1)CN(C)CC2`, for which the growth inhibition was 32.4% in test [1]; 19.3% in test [2]; 47.9% in test [3]; 39.7% in test [4]; 63.6% in test [5]; 58.8% in test [6].
`COc1cccc2c1C(=O)c1c(O)c3c(c(O)c1C2=O)CC(O)(C(C)=O)CC3OC1CC([N+](C)(C)C)C(O)C(C)O1` (centres undefined): the growth inhibition in test [1] was 97% (active); in test [2], 98.5% (active); in test [3], 97.9% (active); in test [4], 92.5% (active); in test [5], 98.3% (active); in test [6], 95.8% (active).
